Source: PubChem BioAssay
The list is not random: actives were taken first. Their share in the collection is about 6.3%.
S2 tox: viability counter-screen for ATXN expression inhibitors | S2 cells (HEK-293 line with an ATXN2-luciferase reporter) viability, CellTiter-Fluor protease fluorescence, 24 h | Potency, µM (series often up to 56.7 µM), hits mostly cytotoxic | 0.49% of 400,000 active | AID 651635; further: nearly all actives have a fitted effect of over 40% in size
HepG2 tox: counter-screen for TGF-b inhibitors: cytotoxicity in HepG2 cells. HepG2 CAGA-GFP viability, ATP luminescence, 18 h. Potency, µM (top dose mostly 46.1 µM), actives largely listed as cytotoxic. 0.76% of 410,000 active. AID 588856
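CellTiter-Glo luminescence gave cytotoxicity after 18 hours at 37 degrees C. The cells were HepG2 CAGA-GFP in 1% FBS DMEM, stimulated with 500 pg/mL TGF-beta after compound addition. %Activity was normalised to no-cell wells (complete cell-killing) and DMSO (no toxicity), and curves were fitted and classified.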
TGFb inhibitor: inhibitors of TGF-b signaling. 1.2% of 410,000 active. HepG2 CAGA-GFP TGF-b/SMAD3 reporter, GFP fluorescence, 18 h; TGF-beta stimulated, 500 pg/mL final. Potency, µM (titrated, usually from 46.1 µM), hits mostly inhibitors. AID 588855; further: nearly all actives have a fitted effect of over 65% in size
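TGF-beta reporter screen: HEPG2 CAGA-GFP, 1% FBS, 500 pg/mL TGF-beta final, 18 h; per-cell GFP summed per well; curves fitted and categorized by class.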
ATXN2 expr inh: ATXN2 expression inhibition; Potency, µM (top dose mostly 57 µM), usual class: inhibitors; AID 1745845; 0.72% of 360,000 active; HEK-293 ATXN2-luciferase reporter, luminescence, 24 h; further: nearly all actives have a fitted effect of over 55% in size
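qHTS (up to 57 uM final) was run with 24 h compound exposure of reporter cells at 37 °C. Each well was multiplexed: SteadyGlo luminescence measured ATXN2-luciferase expression after a fluorogenic Gly-Phe-AFC viability readout (25 uM final).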
Gal4-VP16 FLuc: inhibits Gal4-VP16 luciferase reporter, ROR gamma counter-screen; 3.5% of 310,000 active; AID 2546; Potency, µM (series often up to 53.6 µM), most hits filed as inhibitors; Drosophila S2 Gal4-VP16 UAS-luciferase, luminescence, 20 h;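 further: Gal4-VP16 expression switched on by copper sulfate through the metallothionein promoter; nearly all actives have a fitted effect of over 50% in size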
RORg inh: inhibitors of mouse ROR gamma transcriptional activity. Drosophila S2 Gal4-RORgamma UAS-luciferase reporter, 20 h. Potency, µM (highest dose often 53.6 µM), most hits filed as inhibitors. 5.4% of 310,000 active. AID 2551; further: nearly all actives have a fitted effect of over 60% in size
Target sequence (P51450 whole entry, looked up, the tested form may be a part): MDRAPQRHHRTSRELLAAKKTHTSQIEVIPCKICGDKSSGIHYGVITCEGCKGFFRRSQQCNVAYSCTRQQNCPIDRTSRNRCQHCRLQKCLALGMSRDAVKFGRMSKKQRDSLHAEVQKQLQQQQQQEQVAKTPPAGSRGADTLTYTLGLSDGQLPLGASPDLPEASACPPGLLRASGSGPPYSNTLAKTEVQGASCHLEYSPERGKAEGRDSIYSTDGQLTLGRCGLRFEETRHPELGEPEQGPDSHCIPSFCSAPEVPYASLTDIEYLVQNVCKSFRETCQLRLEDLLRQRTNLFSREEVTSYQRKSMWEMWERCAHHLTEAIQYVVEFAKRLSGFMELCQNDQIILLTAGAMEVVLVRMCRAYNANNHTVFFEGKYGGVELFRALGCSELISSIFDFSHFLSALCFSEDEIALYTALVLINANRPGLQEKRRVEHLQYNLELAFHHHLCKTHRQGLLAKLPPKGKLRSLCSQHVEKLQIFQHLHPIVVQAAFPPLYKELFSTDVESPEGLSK
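Stably transfected Drosophila Schneider cells are the test system, with ROR gamma fused to Gal4 and luciferase under UAS control; luminescence is read after 20 hr of 700 uM copper sulfate induction at ambient temperature.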
Hits are given with their value; 0 = inactive; ? = inconclusive; - = no result shown; [ ] = another dose, or the depositor's remark. The call rests on the fitted dose curve; in most records, active means well fitted curve in the direction sought with a large enough effect; inconclusive means small, poorly fitted or top-dose-only effect, or another doubt; inactive means no such curve, though single readings can be large; an effect the other way counts as inactive or inconclusive.

SMILES | S2 tox | HepG2 tox | TGFb inhibitor | ATXN2 expr inh | Gal4-VP16 FLuc | RORg inh
O=S(=O)(c1ccccc1F)N1CCN(Cc2cc3c(cc2O)OCO3)CC1 | 0 | 4µM | 0 | - | - | -
Cc1cccc(S(=O)(=O)NC(=O)C2(C)CCN2C(=O)c2c(C)noc2C)c1 (centres undefined) | 0 | 0 | 0 | 0 | - | -
CCC1CCCCN1S(=O)(=O)c1ccc(C(=O)Nc2nnc(C3CC3)o2)cc1 (centres undefined) | 0 | 0 | 0 | ? | 0.32µM | 0.32µM
O=C(C#Cc1ccccc1)c1ccc([N+](=O)[O-])cc1 | - | 0 | ? | ? | 7.9µM | 11µM
Cc1cccc(N2CCN(c3ncnc4c3nc3n4CCCCC3)CC2C)c1 (centres undefined) | - | 0 | ? | - | - | -
OCCNc1c2ccccc2nc2ccccc12 | - | 0 | ? | 18.9µM | ? | 0
COc1ccc(C/C(C)=N/NC(=S)Nc2ccc(Cl)cc2)cc1 | 0 | 0 | 0 | 0 | ? | 11.2µM
COc1ccc(C(=O)Oc2c(Sc3ccccc3)c(C)nn2-c2ccccc2)c(OC)c1 | ? | 0 | ? | ? | - | -
COc1ccc(CCC(C)NCc2ccc(Cl)c(Cl)c2)cc1 (centres undefined) | 0 | 8.9µM | 13µM | 0 | - | -
CN(C(=O)Nc1ccc(Cl)cc1Cl)[C@H]1c2cc(Br)ccc2OC[C@H]1CO | 0 | 0 | ? | 0 | ? | 2.8µM
Cc1cc(C)nc(NC(=S)Nc2cccc(F)c2)c1 | 0 | 0 | 0 | 0 | 7.1µM | 1.8µM
CCc1nc2c(OCc3ccc(Cl)cc3Cl)cccn2c1N(C)C(C)=O | - | 0 | ? | 17.8µM | - | -
O=C(Nc1nc2ccccc2[nH]1)C1CCC1 | ? | 0 | 0 | 0 | ? | ?
CCCCCCC(=O)N(O)C1CC(=O)N(Cc2ccccc2)C1=O (centres undefined) | 0 | 0 | 0 | 0 | 0 | 10µM
Cc1ccc(C)c(-n2c(-c3csc(C)c3)n[nH]c2=S)c1 | 0 | 0 | 0 | 0 | 5.6µM | 3.2µM
O=C(Nc1cccc2cccnc12)OC(Cl)(Cl)Cl | - | 0 | 0 | - | - | -
CCNC(=O)C1(C)CCCN(C(=O)c2cccc(C)c2C)C1 (centres undefined) | 0 | 0 | 0 | 0 | - | -
COc1ccc(Cl)c(Cn2cnc3c(cnn3C(C)(C)C)c2=O)c1F | - | 0 | 0 | - | - | -
C=CCn1c(SCC(=O)c2[nH]c(C)c(C(=O)OCC)c2C)nc2scc(-c3ccc(OC)c(OC)c3)c2c1=O | - | 0 | ? | 28µM | 10µM | 10µM
CCC[C@@H](CN[C@@H](CNC)[C@H](C)CC)NCC1CCC(C(C)(C)C)CC1 (some centres undefined) | - | 0 | ? | ? | ? | 11.2µM
OCc1ccc(-c2cncc3nccn23)cc1 | 0 | 0 | 0 | 0 | - | -
COc1ccccc1C(=O)N1CCC(c2c[nH]c3ccccc23)(c2c[nH]c3ccccc23)CC1 | 0 | 0 | ? | 0 | - | -
COc1ccc2c(c1)c1c(c(=O)n(-c3cccc(C)c3)c(=O)n1CC(=O)NCc1ccc(C)cc1)n2C | ? | 0 | ? | 0 | - | -
Nc1nc2cc(S(=O)(=O)NC3=NCCCCC3)ccc2s1 | 0 | 0 | 0 | - | ? | ?
CCN(CC)c1ccc(/C=N/NC(=O)c2cccc(S(=O)(=O)Nc3ccccc3OC)c2)cc1 | 0 | 0 | 0 | 0 | 8.9µM | 6.3µM
SMILES | S2 tox | HepG2 tox | TGFb inhibitor | ATXN2 expr inh | Gal4-VP16 FLuc | RORg inh
CCCC(c1nnnn1Cc1ccc2c(c1)OCO2)N1CCC(C(N)=O)CC1 (centres undefined) | 0 | 20µM | 0 | 0 | 0 | 0
CC(=O)c1cccc(NC(=O)c2cccc(N3C(=O)c4ccccc4C3=O)c2)c1 | 0 | 2.82µM | 0 | 0 | 0 | 0
CCc1nnc(N/N=C/c2cc(C)c(C)cc2C)n1N | 0 | 0 | ? | 0 | ? | 16µM
CN(C)c1ccc(C(=O)/C=C/c2ccc(Br)cc2)cc1 | 0 | 0 | 0 | - | 0 | ?
O=C1NCCN(CC2CCN(CCc3ccc(Cl)c(Cl)c3)CC2)C1=O | 0 | 0 | 0 | 0 | - | -
COc1ccc(/C=C2/C(=O)N(CC3CCCO3)C(=S)N2C)c(OC)c1 (centres undefined) | 0 | 0 | 0 | 0 | 0 | 0
OC[C@@H]1CN(Cc2ccco2)C[C@H](n2cnc3c(N4CCN(c5ccccc5)CC4)ncnc32)O1 | 0 | 0 | 0 | 0 | - | -
CCCOc1ccc(-c2c(C(=O)N/N=C/c3ccc(OCC)cc3)nnn2-c2nonc2N)cc1 | 0 | 0 | 0 | 0 | 10µM | 10µM
Cc1ccc(NC(=O)c2ccccc2)s1 | 0 | 0 | 0 | 0 | - | ?
CCOc1ccccc1C(=O)N(Cc1cccs1)c1ccc(Cl)cc1 | ? | 0 | 18µM | 0 | - | -
CCOC(=O)c1cccc(NC(=O)c2nn(-c3ccc(OC)cc3)c(=O)c3c2c2ccccc2n3C)c1 | 0 | 0 | 0 | 0 | - | -
COc1cccc(NC(=S)N/N=C2\CC3CCC2(C)C3(C)C)c1 (centres undefined) | 0 | 0 | 0 | 0 | 5.01µM | 0.562µM
CCCNC(=O)CNC(=S)N(Cc1ccccc1F)C1CCCCC1 | 0 | 0 | 0 | 0 | 0 | ?
C/C(=N\NC(=O)c1ccccc1O)C1C(=O)c2ccccc2C1=O | - | 0 | 0 | - | 3.2µM | 3.5µM
CCOC(=O)c1[nH]c2ccc(OC)cc2c1NC(=S)N1CCN(c2ccc(F)cc2)CC1 | 0 | 0 | 0 | 0 | 0 | 0
